# This is a sample that favours compounds with a hit; in the whole collection about 11% have one here.
# HCV inhibitor: blocks hepatitis C virus; Huh7.5.1 HCVcc-Cre infection, luciferase reporter, 44 h; Potency, µM (top dose mostly 41.8 µM), inactives show top-dose activity change, negative = inhibition, most hits filed as inhibitors; 340,000 compounds, 3.4% hits; AID 651820
#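 Seed cells (1,000/well) for 4 h; treat with compound and infect with HCVcc-Cre, moi about 0.5. Incubate 44 h, then detect luciferase activity.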
# AMA1 RON2 block: disrupts binding of P. falciparum AMA1 to RON2; 360,000 compounds, 0.2% hits; AlphaScreen AMA1-biotinylated RON2 peptide binding; AID 720542; Potency, µM (series often up to 58.2 µM), for the others: at the top dose activity change, negative = inhibition, actives largely listed as inhibitors;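 further: 0% = vehicle wells and -100% = peptide control; nearly all actives have a fitted effect of over 45% in size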
#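 AMA1 (3D7) with his tag at 25 nM final met compounds first, then biotinylated RON2 peptide at 25 nM; detection used donor plus acceptor beads, 10 µg/mL apiece, read by AlphaScreen after 30 min at room temperature.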
# Pf growth 48h: P. falciparum growth inhibition at 48 hours (one generation). 310,000 compounds, 5.9% hits. P. falciparum luciferase growth in erythrocytes, 48 h. AID 504832. Potency, µM (series often up to 28.7 µM), inactives show at the highest dose activity change, negative = inhibition, usual class: inhibitors
#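 Parasite viability was followed by luminescence of a genomically integrated firefly luciferase. Cultures held 0.1% parasitemia at 2% hematocrit (final), incubated under 5% CO2 at 37 C.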
# Pf growth 96h: P. falciparum growth inhibition at 96 hours; P. falciparum luciferase reporter growth, 96 h; Potency, µM (series often up to 28.7 µM), for the others: at the highest dose activity change, negative = inhibition, hits mostly inhibitors; 320,000 compounds, 6.9% hits
#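 P. falciparum expressing integrated firefly luciferase grown in erythrocytes (2% hematocrit, 0.05% parasitemia final) with compounds for 96 hours at 37 C, 5% CO2. Growth inhibition read as loss of luminescence after adding luciferase detection reagent.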
# Starred values were filed as active, the others as inactive; u = inconclusive; x = no result given; [ ] = dose if it differs, or a comment. The call rests on the fitted dose curve; in most records, active means well fitted curve in the direction sought with a large enough effect; inconclusive means small, poorly fitted or top-dose-only effect, or another doubt; inactive means no such curve, though single readings can be large; an effect the other way counts as inactive or inconclusive. Unless noted, on the % scale 0 is the no-effect control and ±100 the full control effect; potency means the concentration at half of the fitted maximal effect.
SMILES,HCV inhibitor,AMA1 RON2 block,Pf growth 48h,Pf growth 96h
O=C1NC(=S)N/C1=C/c1cccc([N+](=O)[O-])c1O,-1.5%,9.4%,u,1.85µM*
COc1ccc(Nc2ncnc3ccc(C)cc23)cc1,-6.2%,9.0%,u,11.7µM*
COc1ccc(/C=C/C(=O)N2CCN(C)CC2)cc1S(=O)(=O)N1CCCCC1,8.5%,9.2%,-2.4%,21.6%
C[C@@H]1COC(=O)[C@@H](NC(=O)OCC2c3ccccc3-c3ccccc32)C/C=C\C[C@@H](CC(=O)N(CCO)Cc2ccccc2)C(=O)N1,u,-10.7%,x,x
CCOC(=O)Nc1ccc2c(c1)N(C(=O)CCN(C)C)c1ccccc1CC2,-5.0%,2.3%,-10.8%,43.1%
NCCNc1cc(N2CCCC2)ccc1[N+](=O)[O-],-26.1%,-17.9%,-26.1%,15.9%
Cc1cc(C)c2cc(CN(Cc3ccco3)C(=S)NCC3CCCO3)c(=O)[nH]c2c1 (stereo unspecified),u,-11.4%,2.08µM*,u
O=C(Cc1ccc(Br)cc1)Nc1ccccc1Cl,0.2%,-0.1%,2.6%,15.2%
O=C(Nc1ccc(C(F)(F)F)cc1)c1ccccc1-n1cnnn1,10.3%,-2.7%,11.5%,-17.8%
Cc1nc2cc(F)ccc2n1C1CCN(C(=O)c2c(F)cccc2F)CC1,u,10.5%,1.47µM*,-10.5%
CN1CCc2c(sc3nc(NN)n(-c4ccc(Cl)cc4)c(=O)c23)C1,u,59.1%,x,u
COc1ccc(Nc2c([N+](=O)[O-])ccc3c2=NC2(CCCCC2)N=3)cc1,u,8.91µM*,u,42.1%
CCOC(=O)C1CCCN(C(=O)c2ccc(OC)cc2)CC1 (stereo unspecified),x,-2.3%,x,x
c1ccc(-c2c[nH]c3[n+]2CCCCC3)cc1,u,-8.8%,x,-2.7%
CCN(C(=O)C(C)Sc1ccc(S(=O)(=O)N2CCN(C)CC2)cn1)c1ccccc1 (stereo unspecified),-3.0%,-2.3%,u,11.7µM*
C[C@@H](C(=O)NC1CCCC1)N1C(=O)N2CCc3c([nH]c4ccccc34)[C@@]2(C)C1=O,10µM*,-4.1%,3.6%,53.9%
CC(C)NC(=S)N/N=C/c1sc(N2CCCCC2)nc1-c1cccs1,u,17.7%[11.6 µM],0.0%,0.828µM*
Cc1cccc(Nc2nc(N)c([N+](=O)[O-])c(N3CCN(C)CC3)n2)c1,u,2.2%,u,u
CSc1nnc(-c2cc3c(s2)-c2ccccc2CC3)o1,2.51µM*,201.1%,79.7%,85.0%
CN(C)CCN(C)Cc1ccccc1Sc1cccc2ccccc12,11.2µM*,-29.3%,u,13.1µM*
Cc1ccc(NS(=O)(=O)c2ccc(Cl)c(C(=O)Nc3cccc(C(=O)O)c3)c2)cc1,12.5%,-4.6%,-5.5%,u
Cc1cc(NC(=O)CS(=O)(=O)c2cn(Cc3cccc(Br)c3)c3ccccc23)no1,x,-14.1%,x,x
COc1ccccc1-c1cc(C(F)(F)F)nc(S(=O)(=O)CCCC(=O)NCc2ccc(F)cc2)n1,u,5.6%,u,2.94µM*
COc1ccc(C(=O)CSc2nnc(Cn3cnc4ccccc43)o2)cc1,2.24µM*,22.3%,-23.4%,2.8%
O=C(CN1CCC(C(O)(c2ccccc2)c2ccccc2)CC1)Nc1ccccc1,u,-6.1%,10.4µM*,u
SMILES,HCV inhibitor,AMA1 RON2 block,Pf growth 48h,Pf growth 96h
Cc1sc2nc(CSc3ccccc3)nc(N3CCN(C)CC3)c2c1C,u,-29.3%,-16.7%,-75.9%
Cc1ccc(C)c(NC(=O)C2CCCN2/C=C/C(=O)C(F)(F)F)c1 (stereo unspecified),u,7.7%,16.4%,69.4%
COCCn1c(C)nnc1SCC(=O)NNC(=O)c1ccc(Cl)cc1,0.5%,6.9%,13.8%,16.2%
COc1ccc(C(=O)COC(=O)c2cc(=O)[nH]c3ccccc23)c(OC)c1,16.4%,11.2%,29.5%,103.1%
COc1cccc(C=NNC(=S)NN=Cc2cccc(OC)c2OC)c1OC,u,50.4%,x,x
C[C@@H](C(=O)Nc1ccc2ccccc2c1)[C@H]1C[C@]1(C)[C@H](NP(=O)(c1ccccc1)c1ccccc1)c1ccccc1,5.2%[8.37 µM],x,u,10.4µM*
COc1ccc(N2C(=O)C3CCCN3C2c2ccc(Cl)cc2)cc1 (stereo unspecified),4.1%,-3.3%,x,9.28µM*
S=C1NCc2cncnc2N1,x,0.1%,x,x
Cc1cc(NC(=O)CSc2cn(C)c3ccccc23)no1,-24.9%,12.8%,x,u
CCc1cccc2c(=O)c(C(=O)NCCN3CCOCC3)c[nH]c12,10µM*,6.6%,-4.9%,10.8%
COc1ccccc1CNC(=O)C(CC(C)C)NC(=O)C1CCC(C)CC1 (stereo unspecified),1.8%,35.9%,x,13.1µM*
O=C(Nc1ccc(F)cc1)c1nc(S(=O)(=O)Cc2ccccc2)ncc1Cl,8.91µM*,7.4%,6.5%,54.2%
O=C(NCCN1CCOCC1)c1cnn2c(-c3ccccc3)cc(-c3ccccc3)nc12,11.2µM*,56.8%,u,10.4µM*
c1ccc(-c2onc(-c3ccco3)c2-c2ccc3c(c2)OCO3)cc1,-8.5%,29.4%,u,13.1µM*
CN(C)c1ccc(NC(=S)NC23CC4CC(CC(C4)C2)C3)cc1,3.98µM*,-2.9%,5.22µM*,0.586µM*
CCN(CC)S(=O)(=O)c1ccc(N2CCOCC2)c(NC(=O)Cc2cccc3ccccc23)c1,-0.8%,-8.5%,13.1µM*,3.7µM*
Cc1noc(C)c1COc1ccccc1C(=O)N1CCN(S(=O)(=O)c2ccccc2C(F)(F)F)CC1,-15.7%,-9.7%,14.7µM*,u
O=C(/C=C/c1ccc([N+](=O)[O-])cc1)Nc1cccc(S(=O)(=O)NC2=NCCCCC2)c1,25.1µM*,-2.8%,x,x
CCCCn1c(=O)[nH]c(=O)c2c1nc(-c1ccccc1F)n2Cc1ccccc1OC,10µM*,-19.1%,u,u
OC1(c2ccc(OC(F)F)cc2)CSC(=Nc2cccnc2)N1C1CC1 (stereo unspecified),31.6µM*,-24.4%,u,u
C[C@H]1CN([C@@H](C)CO)C(=O)CCCn2nncc2CO[C@@H]1CN(C)S(=O)(=O)c1ccc(-c2ccccc2)cc1,x,6.2%,x,x
COc1cccc(/C=C/C(=O)OCC(=O)Nc2ccc(Cl)cn2)c1,x,x,13.2%,17.3%
CCOc1ccccc1NC(=O)C(OC(=O)c1cc(C)oc1C)c1ccccc1 (stereo unspecified),-9.4%,-27.8%,13.1µM*,u
CC12CCC(C(=O)NC3CCCCC3)([C@H](Br)C1=O)C2(C)C (stereo partly specified),12.1%,-6.4%,37.6%,29.5%
COc1ccc(N2CCC(CNC(=S)Nc3ccc(C)cc3C)C2)cc1 (stereo unspecified),u,u,8.28µM*,u
COC(=O)C1=C(c2ccc(OCc3ccccc3)cc2)C[C@@H]2CC[C@H]1N2C(=O)NCc1ccccc1,10µM*,10.6%,7.38µM*,u
Cc1ccnc(NS(=O)(=O)c2cc(C(F)(F)F)ccc2Cl)c1,x,x,-25.5%,u
